Here are results for 23 targets from the supplement of paper PMC11001985.

Chain of UniProt Q9NX63 (Q9NX63 whole entry): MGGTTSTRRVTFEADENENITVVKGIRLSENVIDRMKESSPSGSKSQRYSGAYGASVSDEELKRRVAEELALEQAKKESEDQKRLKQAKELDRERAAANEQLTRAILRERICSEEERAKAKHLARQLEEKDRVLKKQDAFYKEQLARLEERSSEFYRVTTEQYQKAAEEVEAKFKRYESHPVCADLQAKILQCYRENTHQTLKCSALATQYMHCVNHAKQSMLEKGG
Chain of UniProt O15031 (O15031 whole entry): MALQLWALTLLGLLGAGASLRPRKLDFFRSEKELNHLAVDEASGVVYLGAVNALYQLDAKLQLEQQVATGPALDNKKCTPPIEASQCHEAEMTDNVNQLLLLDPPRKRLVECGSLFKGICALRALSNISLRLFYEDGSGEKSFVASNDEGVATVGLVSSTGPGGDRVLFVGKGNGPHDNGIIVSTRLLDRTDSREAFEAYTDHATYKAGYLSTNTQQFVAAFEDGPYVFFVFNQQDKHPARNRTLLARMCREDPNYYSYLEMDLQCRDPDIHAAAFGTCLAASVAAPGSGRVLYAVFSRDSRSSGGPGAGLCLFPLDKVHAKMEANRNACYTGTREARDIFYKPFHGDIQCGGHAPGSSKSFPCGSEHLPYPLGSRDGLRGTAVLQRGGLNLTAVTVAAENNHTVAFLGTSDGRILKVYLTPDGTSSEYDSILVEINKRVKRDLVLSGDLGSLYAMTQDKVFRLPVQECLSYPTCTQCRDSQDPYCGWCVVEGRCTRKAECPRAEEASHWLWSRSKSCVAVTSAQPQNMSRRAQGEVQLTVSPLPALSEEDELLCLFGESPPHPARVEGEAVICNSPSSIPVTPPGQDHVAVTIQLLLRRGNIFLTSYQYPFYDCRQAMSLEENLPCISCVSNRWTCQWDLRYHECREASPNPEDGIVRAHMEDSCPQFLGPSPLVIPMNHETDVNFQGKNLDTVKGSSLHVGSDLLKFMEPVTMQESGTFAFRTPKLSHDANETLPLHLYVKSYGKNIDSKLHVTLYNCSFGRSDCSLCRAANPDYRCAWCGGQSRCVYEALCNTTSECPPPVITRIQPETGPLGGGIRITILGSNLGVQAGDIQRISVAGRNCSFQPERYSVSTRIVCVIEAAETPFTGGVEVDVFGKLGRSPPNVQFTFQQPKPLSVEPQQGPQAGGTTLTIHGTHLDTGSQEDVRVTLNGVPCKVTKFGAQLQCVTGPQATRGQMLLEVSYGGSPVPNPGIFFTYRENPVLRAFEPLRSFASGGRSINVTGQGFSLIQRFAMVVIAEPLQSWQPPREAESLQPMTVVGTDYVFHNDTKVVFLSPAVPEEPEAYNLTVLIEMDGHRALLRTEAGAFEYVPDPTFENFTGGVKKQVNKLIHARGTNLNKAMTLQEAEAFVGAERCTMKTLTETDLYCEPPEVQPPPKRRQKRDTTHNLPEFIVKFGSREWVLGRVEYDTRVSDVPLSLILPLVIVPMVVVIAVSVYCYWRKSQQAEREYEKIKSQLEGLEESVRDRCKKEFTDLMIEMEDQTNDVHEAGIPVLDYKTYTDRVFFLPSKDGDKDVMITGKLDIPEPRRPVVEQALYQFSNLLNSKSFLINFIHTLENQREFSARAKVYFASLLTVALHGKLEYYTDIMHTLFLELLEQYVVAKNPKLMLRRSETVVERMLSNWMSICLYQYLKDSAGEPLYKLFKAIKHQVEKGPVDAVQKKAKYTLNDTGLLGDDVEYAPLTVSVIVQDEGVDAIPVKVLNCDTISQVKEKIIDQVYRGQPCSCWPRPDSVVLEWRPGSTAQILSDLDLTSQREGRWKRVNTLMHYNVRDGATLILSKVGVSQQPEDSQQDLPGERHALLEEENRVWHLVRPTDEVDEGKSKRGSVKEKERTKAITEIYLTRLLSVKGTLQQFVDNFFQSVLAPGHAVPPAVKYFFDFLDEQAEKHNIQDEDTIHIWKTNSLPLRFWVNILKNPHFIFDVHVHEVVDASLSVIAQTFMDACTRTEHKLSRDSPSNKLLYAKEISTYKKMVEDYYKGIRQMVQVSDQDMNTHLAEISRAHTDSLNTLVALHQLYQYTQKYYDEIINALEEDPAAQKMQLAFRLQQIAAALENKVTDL
Chain of UniProt Q6NZI2 (Q6NZI2 whole entry): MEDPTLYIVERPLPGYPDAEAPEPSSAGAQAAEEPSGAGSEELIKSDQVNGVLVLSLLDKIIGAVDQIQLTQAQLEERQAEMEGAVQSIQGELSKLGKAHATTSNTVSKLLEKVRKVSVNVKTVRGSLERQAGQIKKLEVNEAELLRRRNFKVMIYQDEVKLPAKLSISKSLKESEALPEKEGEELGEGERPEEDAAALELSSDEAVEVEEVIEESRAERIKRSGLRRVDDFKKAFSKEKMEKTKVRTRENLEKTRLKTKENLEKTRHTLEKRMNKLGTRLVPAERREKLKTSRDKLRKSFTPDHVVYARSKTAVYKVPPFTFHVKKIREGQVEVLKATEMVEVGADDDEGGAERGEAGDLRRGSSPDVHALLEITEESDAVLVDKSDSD
Chain of UniProt Q13275 (Q13275 whole entry): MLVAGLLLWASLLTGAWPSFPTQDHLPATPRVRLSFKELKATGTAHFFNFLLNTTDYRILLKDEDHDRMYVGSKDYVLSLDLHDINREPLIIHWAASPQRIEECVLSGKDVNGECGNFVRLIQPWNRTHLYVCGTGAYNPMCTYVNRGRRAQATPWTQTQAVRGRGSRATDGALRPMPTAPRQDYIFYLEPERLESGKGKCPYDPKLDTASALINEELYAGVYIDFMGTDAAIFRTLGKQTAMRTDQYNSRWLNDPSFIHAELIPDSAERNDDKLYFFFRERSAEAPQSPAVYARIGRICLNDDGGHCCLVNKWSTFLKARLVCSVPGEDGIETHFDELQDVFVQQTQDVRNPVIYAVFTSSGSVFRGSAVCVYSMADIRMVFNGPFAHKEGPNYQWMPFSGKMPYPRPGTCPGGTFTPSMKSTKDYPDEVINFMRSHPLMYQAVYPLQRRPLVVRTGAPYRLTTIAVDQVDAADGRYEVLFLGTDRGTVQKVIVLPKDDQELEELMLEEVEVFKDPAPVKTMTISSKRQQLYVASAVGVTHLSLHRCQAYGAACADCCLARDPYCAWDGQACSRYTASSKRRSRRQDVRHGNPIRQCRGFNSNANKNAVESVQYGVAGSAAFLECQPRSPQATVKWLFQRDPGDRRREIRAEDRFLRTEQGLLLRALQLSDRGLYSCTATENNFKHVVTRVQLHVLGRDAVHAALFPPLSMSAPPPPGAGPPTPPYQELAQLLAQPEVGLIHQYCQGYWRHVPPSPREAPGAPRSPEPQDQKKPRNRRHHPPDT
Chain of UniProt Q9HB71 (Q9HB71 whole entry): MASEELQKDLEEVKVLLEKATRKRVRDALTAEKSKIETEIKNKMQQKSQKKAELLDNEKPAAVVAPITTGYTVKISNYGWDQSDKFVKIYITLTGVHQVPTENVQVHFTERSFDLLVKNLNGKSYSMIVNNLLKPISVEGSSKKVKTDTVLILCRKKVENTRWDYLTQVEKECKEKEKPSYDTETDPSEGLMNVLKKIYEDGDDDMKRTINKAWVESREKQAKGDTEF
Chain of UniProt P54136 (P54136 whole entry): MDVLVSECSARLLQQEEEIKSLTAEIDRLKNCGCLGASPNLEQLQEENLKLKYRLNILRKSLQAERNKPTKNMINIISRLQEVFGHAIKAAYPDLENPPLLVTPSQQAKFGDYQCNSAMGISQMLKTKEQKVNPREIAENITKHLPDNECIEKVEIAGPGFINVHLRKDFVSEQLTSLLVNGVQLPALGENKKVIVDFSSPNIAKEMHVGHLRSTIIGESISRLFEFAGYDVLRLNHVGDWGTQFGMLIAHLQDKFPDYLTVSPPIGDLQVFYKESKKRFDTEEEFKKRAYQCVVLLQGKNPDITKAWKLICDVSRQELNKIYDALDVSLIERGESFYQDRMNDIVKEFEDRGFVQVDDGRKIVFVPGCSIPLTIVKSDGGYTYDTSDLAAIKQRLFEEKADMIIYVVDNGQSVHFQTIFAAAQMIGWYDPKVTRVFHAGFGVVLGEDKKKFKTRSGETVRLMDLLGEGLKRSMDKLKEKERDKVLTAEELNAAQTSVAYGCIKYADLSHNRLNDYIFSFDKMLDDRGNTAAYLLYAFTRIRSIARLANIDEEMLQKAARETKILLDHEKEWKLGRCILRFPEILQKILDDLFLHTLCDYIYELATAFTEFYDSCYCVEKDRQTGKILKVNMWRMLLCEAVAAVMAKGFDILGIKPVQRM
Chain of UniProt P25445 (P25445 whole entry): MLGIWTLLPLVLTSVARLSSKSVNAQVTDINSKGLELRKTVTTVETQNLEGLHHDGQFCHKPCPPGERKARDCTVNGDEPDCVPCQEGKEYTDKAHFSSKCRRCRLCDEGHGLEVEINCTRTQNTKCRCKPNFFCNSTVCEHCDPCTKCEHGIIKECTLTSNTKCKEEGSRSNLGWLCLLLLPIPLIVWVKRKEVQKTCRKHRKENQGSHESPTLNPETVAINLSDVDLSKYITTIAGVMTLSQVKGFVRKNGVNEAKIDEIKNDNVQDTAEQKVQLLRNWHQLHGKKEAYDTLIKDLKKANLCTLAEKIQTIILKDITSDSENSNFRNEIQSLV
Chain of UniProt P16422 (P16422 whole entry): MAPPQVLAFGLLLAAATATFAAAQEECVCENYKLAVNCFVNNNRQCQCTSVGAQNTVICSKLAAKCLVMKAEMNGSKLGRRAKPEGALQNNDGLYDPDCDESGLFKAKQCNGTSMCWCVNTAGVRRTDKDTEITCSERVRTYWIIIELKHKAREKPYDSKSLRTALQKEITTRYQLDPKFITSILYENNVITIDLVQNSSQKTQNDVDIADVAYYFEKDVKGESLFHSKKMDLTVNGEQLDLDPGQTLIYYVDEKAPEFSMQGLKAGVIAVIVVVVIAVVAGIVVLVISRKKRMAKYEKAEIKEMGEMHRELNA
Chain of UniProt P27348 (P27348 whole entry): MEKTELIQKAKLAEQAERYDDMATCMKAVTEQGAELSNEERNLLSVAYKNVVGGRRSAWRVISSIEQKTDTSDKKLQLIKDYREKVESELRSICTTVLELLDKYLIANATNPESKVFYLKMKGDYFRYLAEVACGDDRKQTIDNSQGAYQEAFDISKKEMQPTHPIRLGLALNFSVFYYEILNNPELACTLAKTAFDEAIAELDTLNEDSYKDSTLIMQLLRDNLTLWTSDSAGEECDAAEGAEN

Compound in this test: C#CCNC(=O)CCSSCCC(=O)NCCc1ccc(C=O)c(C=O)c1
Put plainly: lysine labeling ratio R10:1 (500 µM / 50 µM probe), SILAC-ABPP in living cells; higher = lower intrinsic lysine reactivity toward the probe, active = 2 or less. The conditions noted are these: HeLa; probe concentrations 500 vs 50 µM. The procedure, abridged:
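For each lysine, R is the median over forward and reverse replicates of the filtered median MS1 peptide ratio of high probe to low probe. The probe, an alkyne-tagged, disulfide-linked lysine probe, was given at 500 µM or 50 µM to living SILAC light and heavy HeLa cells in PBS at room temperature, with label swaps. Values are capped at 20.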
As to “YWHAQ (lysine site: K85) (UniProt P27348)”, the “lysine labeling ratio R10:1” value is 4.79 (inactive).
Turning to “EPRS (lysine site: K498) (UniProt P07814)”, the “lysine labeling ratio R10:1” value is 2.78 (inactive).
Consider “PTGES2 (lysine site: K233) (UniProt Q9H7Z7)”, for which the “lysine labeling ratio R10:1” value was 2.07 (inactive).
As to “PLXNB2 (lysine site: K941) (UniProt O15031)”, the “lysine labeling ratio R10:1” value was 2.31 (inactive).
Turning to “RPS5 (lysine site: K47) (UniProt P46782)”, the “lysine labeling ratio R10:1” value was 1.01 (active).
In the case of “TXLNA (lysine site: K240) (UniProt P40222)”, the “lysine labeling ratio R10:1” value was 1.67 (active).
To “FAS (lysine site: K100) (UniProt P25445)” belongs 1.44 (active).
Take “SPTAN1 (lysine site: K39) (UniProt Q13813)”: the “lysine labeling ratio R10:1” value is 2.65 (inactive).
Regarding “CACYBP (lysine site: K220) (UniProt Q9HB71)”, the “lysine labeling ratio R10:1” value was 1.74 (active).
As for “RPL3 (lysine site: K272) (UniProt P39023)”, the “lysine labeling ratio R10:1” value was 2.04 (inactive).
For the target “CHCHD3 (lysine site: K86) (UniProt Q9NX63)”, the “lysine labeling ratio R10:1” value was 0.99 (active).
With UniProt Q13275 (lysine site: K581), the “lysine labeling ratio R10:1” value was 3.3 (inactive).
With “CHCHD3 (lysine site: K89) (UniProt Q9NX63)”, the “lysine labeling ratio R10:1” value was 0.99 (active).
As to UniProt Q9UHN6 (lysine site: K376), the “lysine labeling ratio R10:1” value was 3.02 (inactive).
As for “MSN (lysine site: K501) (UniProt P26038)”, the figure is 5.08 (inactive); as for UniProt Q6NZI2 (lysine site: K276), 4.1 (inactive).
On to “HSP90B1 (lysine site: K142) (UniProt P14625)”, for which the “lysine labeling ratio R10:1” value is 2.93 (inactive).
For the target “FAT1 (lysine site: K978) (UniProt Q14517)”, the “lysine labeling ratio R10:1” value is 0.71 (active).
“RPS19 (lysine site: K97) (UniProt P39019)”: the “lysine labeling ratio R10:1” value was 1.48 (active).
Regarding “ILF3 (lysine site: K214) (UniProt Q12906)”, the “lysine labeling ratio R10:1” value is 1.16 (active).
With “RARS (lysine site: K557) (UniProt P54136)”, the “lysine labeling ratio R10:1” value is 1.64 (active).
On to “EPCAM (lysine site: K160) (UniProt P16422)”, for which the “lysine labeling ratio R10:1” value is 2.33 (inactive).
For “CYR61 (lysine site: K203) (UniProt O00622)”, the “lysine labeling ratio R10:1” value is 2.96 (inactive).
